The record followed here is ChEMBL document CHEMBL1157539, “Thousands of chemical starting points for antimalarial lead identification” (Nature, 2010).

In general, Inhibition refers to the change of the read-out against control, counted positive when it falls. High values mean strong suppression, low ones little suppression.

Common to all, as to type: functional
In assay [1] the test system is Plasmodium falciparum. Put plainly: GSK_TCMDC: Inhibition of Plasmodium falciparum 3D7 in whole red blood cells, using parasite LDH activity as an index of growth. Test compounds present at 2uM.
In assay [2] the test system is Plasmodium falciparum. Put plainly: GSK_TCMDC: Inhibition of Plasmodium falciparum Dd2 in whole red blood cells, using parasite LDH activity as an index of growth. Test compounds present at 2uM.
Assay [3] relates to HepG2. Put plainly: GSK_TCMDC: Percent inhibition of human HepG2 cell line. Test compounds present at 10uM.

Each structure is given as a SMILES string.

Take `CC(O)C1CCCCN1C(=O)c1cccc(-c2cccc(-c3nc4cc(C(F)(F)F)ccc4[nH]3)c2)c1` (configuration not stated): the figures for the Inhibition in assay [1], in assay [2] and in assay [3] were 100%, 100% and 32%, respectively.

As for `Cc1cccc2nc(-c3cccc(-c4ccc(NC(=O)Cc5ccc[n+]([O-])c5)cc4)c3)[nH]c12`, the Inhibition was 99% in assay [1], 87% in assay [2] and 11% in assay [3].

Regarding `N#Cc1ccc(-c2ccc(OCC(O)CN3CCCN(Cc4cccc(O)c4Cl)CC3)cc2)cc1` (configuration not stated), the Inhibition in assay [1] amounted to 98%; in assay [2], 66%; in assay [3] it was 3%.

With `Cc1cccc2nc(-c3cccc(-c4cccc(CNCc5ccccc5)c4)c3)[nH]c12.O=C(O)C(F)(F)F`, the results for the Inhibition in assay [1], in assay [2] and in assay [3] were 100%, 56% and 3%, respectively.

`O=C(O)C(F)(F)F.O=C1COC2(CN1C1CCN(Cc3ccc(O)cc3Cl)C1)c1ccccc1-c1ccccc12` (configuration not stated): the Inhibition in assay [1] is recorded as 82%; in assay [2], 70%; in assay [3], 10%.

As for `Cn1cnc2c(SCc3ccc(OCc4ccccc4)cc3)ncnc21`, the Inhibition worked out at 95% in assay [1], 87% in assay [2] and 1% in assay [3].

As to `O=C(NCCCCCN1CCC(c2c[nH]c3ccccc23)CC1)Nc1cccc(Br)c1`, the Inhibition in assay [1] came to 84%; in assay [2], 0%; in assay [3], 39%.

With `O=C(Nc1cccc(F)c1)N1CCC(NS(=O)(=O)c2ccc(Br)cc2)CC1`, the Inhibition in assay [1] came out at 93%; in assay [2], 23%; in assay [3] it was 4%.

With `COc1ccc2nc3cc(Cl)ccc3c(NCCCCCCNc3c4ccc(Cl)cc4nc4ccc(OC)cc34)c2c1.Cl.Cl.Cl.Cl`, the values for the Inhibition in assay [1], in assay [2] and in assay [3] were 96%, 79% and 20%, respectively.

Regarding `O=C(Nc1cccc(-c2csc(NC(=O)c3ccc4ccccc4c3)n2)c1)c1ccc2ccccc2c1`, the Inhibition in assay [1] amounted to 89%; in assay [2], 35%; in assay [3], 3%.

For the compound `O=C(Nc1ccc2ccccc2c1)c1ccc(CN2CCC(Cc3ccccc3)CC2)cc1`, the Inhibition in assay [1] is recorded as 95%; in assay [2] it was 10%; in assay [3], 38%.

With `O=S(=O)(Nc1cccc(CCN2CCC(N3CCCCC3)CC2)c1)c1ccc(-c2ccccc2)cc1`, the values for the Inhibition in assay [1], in assay [2] and in assay [3] were 100%, 49% and 76%, respectively.

`CCOc1ccc2nc3cc([N+](=O)[O-])ccc3c(N)c2c1`: the Inhibition in assay [1] amounted to 99%; in assay [2], 100%; in assay [3] it was 67%.

For the compound `Cl.O=C(O)CCCN1CCCC(=C(c2ccccc2)c2ccccc2)C1`, the Inhibition in assay [1] was found to be 82%; in assay [2] it was 2%; in assay [3], 0%.

Regarding `Cc1cccc2c(/C=C/C(=O)NC3CCC(CCN4CCc5ccc(C#N)cc5CC4)CC3)c[nH]c12.Cl` (configuration not stated), the Inhibition in assay [1] is on record as 91%; in assay [2] it was 49%; in assay [3] it was 18%.

Consider `Cc1nc(Nc2ccncc2)cc(-c2ccncc2)n1`, for which the figures for the Inhibition in assay [1], in assay [2] and in assay [3] were 100%, 3% and 6%, respectively.

Regarding `O=C(Nc1ccc2c(c1)OCO2)NC1CCN(c2ccnc(NCc3ccc(F)cc3)n2)CC1`, the Inhibition turned out to be 88% in assay [1], 15% in assay [2] and 33% in assay [3].

As for `CCN1CCN(CCNc2c3ccccc3nc3ccccc23)CC1.Cl`, the Inhibition in assay [1] stood at 93%; in assay [2], 8%; in assay [3] it was 45%.

For `CN1CCN(Cc2nc(-c3ccc4c(Nc5ccc(Oc6ccccc6)cc5)ccnc4c3)cs2)CC1`, the Inhibition amounted to 100% in assay [1], 99% in assay [2] and 15% in assay [3].

In the case of `Oc1ccc2[nH]cc(C3CCN(CCCNCc4ccc(-c5ccccc5)cc4)CC3)c2c1`, the Inhibition is 100% in assay [1], 0% in assay [2] and 22% in assay [3].

As to `c1cn(-c2ccc(CNc3nccc(Nc4ccc(OCCN5CCOCC5)cc4)n3)cc2)cn1`, the Inhibition in assay [1] is listed as 100%; in assay [2], 3%; in assay [3], 2%.

`O=C(NCCCCN1CCC(c2ccc3c(c2OCC2CC2)CCCC3)CC1)c1ccc(NC(=O)c2ccc(Cl)cc2)cc1`: the Inhibition was determined as 100% in assay [1], 93% in assay [2] and 23% in assay [3].

With `CCOC(=O)c1sc(C(C)Nc2ccccc2)nc1-c1ccccc1` (configuration not stated), the Inhibition worked out at 95% in assay [1], 91% in assay [2] and 0% in assay [3].

Regarding `O=C(Cn1c(=O)cnc2ccccc21)Nc1cccc(C(=O)Nc2cccc(C(F)(F)F)c2)c1`, the Inhibition in assay [1] turned out to be 90%; in assay [2], 66%; in assay [3] it was 0%.

In the case of `O=C(Nc1ccc(Cl)cc1)Nc1ccc(Cn2ncc(N3CCCNCC3)c(Cl)c2=O)cc1.O=C(O)C(F)(F)F`, the Inhibition in assay [1] came out at 85%; in assay [2], 11%; in assay [3] it was 49%.

On to `Cc1ccc(NS(=O)(=O)c2cccs2)cc1-c1cccc(C(=O)Nc2ccc(F)cc2)c1`, for which the Inhibition in assay [1] stood at 99%; in assay [2], 100%; in assay [3], 38%.

Turning to `CC(C)C(C)(C#N)NC(=O)CSc1nc2ccc([N+](=O)[O-])cc2s1` (configuration not stated), the Inhibition in assay [1] turned out to be 95%; in assay [2], 81%; in assay [3] it was 0%.

With `CCOc1ccc(C(=O)N2CCOC(CCN3CCC4(CCc5ccccc54)CC3)(c3ccc(Cl)c(Cl)c3)C2)cc1` (configuration not stated), the Inhibition in assay [1] was 81%; in assay [2], 25%; in assay [3] it was 25%.

Take `O=C(Nc1cccc(C(F)(F)F)c1)c1ccc(S(=O)(=O)NCC2CCCN(CC3CCCCC3)C2)cc1.O=C(O)C(F)(F)F` (configuration not stated): the Inhibition in assay [1] stood at 95%; in assay [2], 9%; in assay [3], 26%.
